Experimental data published in PubChem BioAssay (NCI).
About 83,000 compounds went through this panel and 20% of them were active in at least one assay; those are over-represented in the sample as a whole.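 In brief: 96-well plates, 48 h treatment, single concentration, percent growth endpoint.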 Values without a mark were called inactive. Active and inactive are the calls of the source. How the source made its calls: active means growth percent below 10; inactive means the rest.

Tested on: TK-10 renal
Test: NCI-60 one-dose screen, 48 h (100 = growth as untreated, 0 = no growth, -100 = all killed)
Conditions: 10 µM unless noted

Row | Compound | growth
1 | C#C[C@]1(O)CC[C@H]2[C@@H]3CC=C4c5sc(Nc6cccc(C)n6)nc5CC[C@]4(C)[C@H]3CC[C@@]21C | 77.2%
2 | Clc1ccc(-c2csc(N/N=C/c3nc4ccccc4n3C3CC3)n2)cc1 | 85.6%
3 | O=C(NNc1nc2cc(F)c(F)cc2n2cccc12)c1ccncn1 | 27.1%
4 | CCn1c2ccc(/C=N/NS(=O)(=O)CCN(C)C)cc2c2cc(/C=N/NS(=O)(=O)CCN(C)C)ccc21 | 88.1%
5 | COc1ccc(-c2nnc(/N=C3/C(=O)Nc4ccc(Br)cc43)o2)cc1 | 143%
6 | O=C(CCCCCCN1CC(=O)N2[C@@H](c3ccc(Cl)c(F)c3)c3[nH]c4ccccc4c3C[C@H]2C1=O)NO | 107%
7 | O=C(N/N=C\c1ccc(Cl)cc1)c1ccc2nc(-c3ccc(Br)cc3)[nH]c2c1 | -26.8% (active)
8 | O=C1CSC(=O)N1Cc1cc2ccccc2nc1Cl | 98.5%
9 | CCCCSc1nnc(-c2ccc(-c3ccc(Cl)cc3)nc2C)o1 | 109%
10 | COc1ccc(/C=N\NC(=O)c2ccc3nc(-c4ccc(Br)cc4)[nH]c3c2)cc1 | 51.6%
11 | NS(=O)(=O)c1ccc(Nc2nc(N/N=C/c3ccc([N+](=O)[O-])cc3)nc(Nc3ccccc3)n2)cc1 | 93.8%
12 | COc1cc(NC2=C(Cl)C(=O)c3nc(C)ccc3C2=O)cc(OC)c1 | -50.1% (active)
13 | Cc1ccc(/C=C/CC(=O)Nc2ccc(C(=O)Nc3ccc(F)cc3N)cc2)cn1 | 34.9%
14 | O=C(c1ccc(O)cc1)[C@@H]1[C@@H]2CCCN2[C@@]2(C(=O)N(C(=O)c3ccc(F)cc3)c3ccccc32)[C@H]1c1ccc(F)cc1 | 143%
15 | COc1ccc(S(=O)(=O)n2cc(C=O)c3ccccc32)c(OC)c1 | 106%
16 | C#C[C@]1(O)CC[C@H]2[C@@H]3CC=C4c5sc(Nc6cc(Cl)ccn6)nc5CC[C@]4(C)[C@H]3CC[C@@]21C | 35.4%
17 | N#C/C(=C\c1ccc2ccccc2c1)C(=O)Nc1sc2c(c1C#N)CCC2 | 108%
18 | CN1CCN(Cc2ccc(NC(=O)c3cncc(C#Cc4cnc5ccc(O[C@H]6CCOC6)nn45)c3)cc2C(F)(F)F)CC1 | -87.2% (active)
19 | C/C=C/C=C1\C[C@H]2CO[C@H](O2)C1=O | 108%
20 | O=C(NNc1nc2cc(F)cc(F)c2n2cccc12)c1ncccn1 | 26%

Row | Compound | growth
21 | C#CCOc1ccc(/C=N/Nc2nc(-c3cc(Cl)ccc3Cl)cs2)cc1 | 148%
22 | COc1ccc(-c2nc(SCC(C)C)nc(N/N=C\c3cccc([N+](=O)[O-])c3)c2C#N)cc1 | 91.4%
23 | CNC(=O)c1cc(Oc2ccc3nc(NC(=O)c4ccc(CN5CCN(C)CC5)c(C(F)(F)F)c4)sc3c2)ccn1 | 104%
24 | C#C[C@]1(O)CC[C@H]2[C@@H]3CC=C4c5sc(Nc6ccc(OC)nc6)nc5CC[C@]4(C)[C@H]3CC[C@@]21C | 124%
25 | O=C1Nc2ccc(Br)cc2/C1=N\c1nnc(-c2ccc(Cl)cc2)o1 | 187%
26 | CC(C)c1nn(-c2ccccc2)c(N2CCCCC2)c1/C=N/NC(N)=S | 113%
27 | COc1cc(/C=C/C(=O)c2ccc(N3CCN(C)CC3)cc2)ccc1F | 124%
28 | CC1CCN(S(=O)(=O)c2ncsc2-c2ccccc2)CC1 | 127%
29 | O=C1[C@@H]2Cc3c([nH]c4ccccc34)[C@H](c3c(Cl)cccc3Cl)N2C(=O)CN1C1CCN(Cc2ccccc2)CC1 | 89.2%
30 | C#C[C@]1(O)CC[C@H]2[C@@H]3CC=C4c5sc(Nc6ccncc6)nc5CC[C@]4(C)[C@H]3CC[C@@]21C | 12%
31 | C#CCOc1ccc(/C=N/Nc2nc(-c3cc4cc(Br)cc(Br)c4oc3=O)cs2)cc1 | 142%
32 | O=C1c2c(c3c4cccnc4[nH]c3c3ccc4ccccc4c23)C(=O)N1CCN1CCCCC1 | 104%
33 | NS(=O)(=O)Oc1ccc2nc(Nc3ccc(F)c(F)c3)ccc2c1 | 118%
34 | Cc1ccc(-c2csc(N/N=C/c3nc4ccccc4n3C3CC3)n2)cc1 | 141%
35 | O=C1c2c(c3c4cc(Br)ccc4[nH]c3c3ccc4ccccc4c23)C(=O)N1CCN1CCCCC1 | 132%
36 | Cc1cnc2nc(NN)[nH]n12 | 105%
37 | O=C(NCCCCCCNC(=O)c1c2c(nc3ccccc13)-c1cccnc1SC2)c1c2c(nc3ccccc13)-c1cccnc1SC2 | 145%
38 | COc1cc(/C=N/n2cnc3oc(-c4ccccc4)cc3c2=N)cc(CN2CCCC2)c1O | 114%
39 | C#C[C@]1(O)CC[C@H]2[C@@H]3CC=C4c5sc(Nc6cccc(Cl)n6)nc5CC[C@]4(C)[C@H]3CC[C@@]21C | 33.2%
